# Compound activity deposited in PubChem BioAssay by National Center for Advancing Translational Sciences (NCATS).
# KAT2A inh: inhibitors of human GCN5L2 histone acetyltransferase; hit rate 0.21% among 390,000; GCN5L2 HAT assay, ThioGlo1 CoA-SH fluorescence; AID 504327; Q92830; Potency, µM (top dose mostly 58.9 µM), for the others: at the highest dose activity change, negative = inhibition, most hits filed as inhibitors; note: potency is the fitted concentration of half-maximal effect
#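 Enzyme at 20nM final was mixed with library compounds for 15 min at room temperature. Peptide H3(1-25) at 75uM, acetyl-CoA at 70uM and ThioGlo1 at 50uM were then added. Plates were read immediately and after 20 min (Ex340nm/Em540nm).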
# hERG WT inh: KCNH2 (human, wildtype) channel inhibition; U2OS, BacMam KCNH2, thallium flux FluxOr; stronger effect = lower value; activity change, % at 1.84 µM; hit rate 0.37% among 340,000; Q12809;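 active = maximum activity change below -70%; inconclusive = maximum activity change between -70% and -50%; inactive = maximum activity change above -50%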
#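 U2OS cells were transduced with wild-type KCNH2 virus (2.03 x 10^8 / mL) for 4 h at room temperature, then cultured overnight at 37 C. Thallium flux was read with FluxOr dye. Rate constants were normalized to DMSO controls.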
# PGK inhibitor: inhibitors of T. brucei phosphoglycerate kinase. hit rate 0.043% among 380,000. PGK/GAPDH coupled, Kinase-Glo luminescence, 60 min. Potency, µM (series often up to 57.5 µM), for inactives: at the highest dose activity change, negative = inhibition, actives largely listed as inhibitors. AID 602233. P07378; note: potency is the fitted concentration of half-maximal effect; nearly all actives have a fitted effect of over 60% in size
#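 Recombinant glycosomal PGK reaction used 1,3-bisphosphoglycerate generated in-well by GAPDH (100nM final) in 100mM TEA pH 7.6, 5mM MgCl2, 0.01% Tween-20. After 60 minutes at room temperature, ATP was read by Kinase-Glo Plus luminescence end-point.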
# KCNH2 3.1 inh: inhibitors of human KCNH2 3.1 potassium channel isoform. hit rate 0.95% among 340,000. AID 720553. U2OS KCNH2 3.1, thallium flux FluxOr; stronger effect = lower value. activity change, % (tested at about 1.8 µM);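 active = maximum activity change below -70%; inconclusive = maximum activity change from -70% to -50%; inactive = maximum activity change above -50%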;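 note: thallium influx rate constant from kinetic fluorescence after stimulation buffer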
#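 FluxOr-based Tl+ influx in U2OS cells transduced with KCNH2 3.1 virus; rate constants normalized to DMSO controls.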
# Pin1 inh: inhibitors of human Pin1; Pin1 FP peptide displacement, HiFluor488, 10 min; Potency, µM (top dose mostly 115 µM), for inactives: at the highest dose activity, negative = inhibition, most hits filed as inhibitors; hit rate 0.009% among 390,000; active = well fitted inhibition curve with a large enough effect in the polarisation, with a control signal flat, not every such curve was filed as active; inconclusive = small, poorly fitted or top-dose-only effect, or effect the other way, or a change in a side signal; inactive = no such curve, though single readings can be large or run the other way; the % refers to the polarisation; note: potency is the fitted concentration of half-maximal effect
# Target sequence (Q13526 whole entry, looked up): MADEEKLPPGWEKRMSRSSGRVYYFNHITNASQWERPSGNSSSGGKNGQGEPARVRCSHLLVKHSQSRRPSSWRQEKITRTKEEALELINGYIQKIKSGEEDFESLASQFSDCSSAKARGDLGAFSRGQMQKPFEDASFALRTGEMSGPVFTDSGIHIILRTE
# RGS4 inhibitor: inhibitors of human regulator of G protein signaling 4; Transcreener GDP fluorescence polarization, RGS4-accelerated GTP hydrolysis; P49798; Potency, µM (series often up to 114 µM), inactives show at the highest dose activity change, negative = inhibition, usual class: inhibitors; AID 504845; hit rate 0.039% among 390,000; note: potency is the fitted concentration of half-maximal effect; nearly all actives have a fitted effect of over 75% in size
# Target sequence (P49798 whole entry, looked up): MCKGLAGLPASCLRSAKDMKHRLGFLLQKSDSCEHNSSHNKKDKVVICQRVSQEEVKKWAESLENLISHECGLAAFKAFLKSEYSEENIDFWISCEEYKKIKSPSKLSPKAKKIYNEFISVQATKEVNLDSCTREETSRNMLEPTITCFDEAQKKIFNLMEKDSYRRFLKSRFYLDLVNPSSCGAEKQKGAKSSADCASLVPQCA
#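 MLSMR compounds (23 nl, pin-transferred) preincubated 10 min at room temperature with a 500nM (2x) first reagent, then RGS4 at 900nM (2x) plus Transcreener GDP mix added; fluorescence polarization (620/688 nm) read before and after 90 min at 30 °C.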
# The depositor's hits bear a star; i = inactive; ? = inconclusive; . = no result shown; [ ] = another dose, or the depositor's remark. The list is not random: actives were taken first. Their share in the collection is about 1.2%. Unless noted, calls come from the whole dose curve; as a rule, active = well fitted curve in the direction sought with a large enough effect; inconclusive = small, poorly fitted or top-dose-only effect, or another doubt; inactive = no such curve, though single readings can be large; an effect the other way counts as inactive or inconclusive. % is set by controls: 0 for no effect and ±100 for the full control effect.
SMILES,KAT2A inh,hERG WT inh,PGK inhibitor,KCNH2 3.1 inh,Pin1 inh,RGS4 inhibitor
CC(C)Cc1nn2cc(-c3cccc(Br)c3)nc2s1,-10.8%,.,-7.0%,.,0.2%,-2.5%
Cc1cc2n(n1)CCCN2C(=O)Nc1cccc(C)c1C,-1.0%,.,1.5%,.,0.9%,3.4%
O=C(NCCc1ccccc1)C1CCN(S(=O)(=O)N2CCOCC2)CC1,0.4%,-103.9*,4.3%,-2.5,-0.2%,2.4%[56.9 µM]
CCOc1ccc(C(=O)N2CCC3(CC2)NCCc2[nH]cnc23)cc1,-2.8%,-13.7,-3.2%,-89.4*,-2.3%,12.0%[11.4 µM]
OCc1ccccc1OCCCN1CCC(Cc2ccccc2)CC1,-3.6%,-3.1,-5.1%,-89.6*,3.3%,10.3%
Cc1cc(=O)c(C(=O)O)cn1Nc1ccc(F)cc1,2.4%,17.2,-1.0%,-84.0*,-14.5%,10.7%
CCOC(=O)C(C)Nc1ncnc2onc(C)c12 (configuration not stated),1.6%,.,-4.5%,.,0.8%,9.2%
Fc1ccc(Nc2ccnc(-c3ccc4c(c3)OCO4)n2)cc1,28.2µM*,.,.,.,.,.
NC(=O)CSc1nnc(Cc2ccc3c(c2)OCO3)n1C1CCCCC1,-1.4%,0.4,-2.0%,-77.4*,4.4%,?
COc1ccc(N(C(=O)c2ccc(S(=O)(=O)N3CCOCC3)cc2)C2C=CS(=O)(=O)C2)cc1 (configuration not stated),2.24µM*,-2.1,-4.2%,-0.9,7.3%,-0.1%
COc1ccccc1C(=O)Nc1ccnn1C1CCN(CCC(C)c2ccc(C)o2)CC1 (configuration not stated),-0.8%,-104.0*,-3.2%,-98.3*,0.2%,8.6%
CN(C)c1cccc(C(=O)Nc2nc3ccc(S(=O)(=O)N4CCCC4)cc3s2)c1,-1.5%,.,-6.7%,.,27.4%,-19.3%
O=C(CSc1nc2c([nH]c3ccccc32)c(=O)n1-c1ccc(Cl)cc1)N1CCCCCC1,9.6%,.,-7.8%,.,2.0%,-30.5%
Cc1cc(C)n2ncc(C(=O)NCCc3ccccc3)c2n1,.,11.8,-0.2%,6.5,-0.9%,-16.7%
COc1cccc(C2CC(=O)N3CN(C4CCCCC4)CSC3=C2C#N)c1 (configuration not stated),?,.,i,.,-6.8%,?
CCC(=O)C1=C(c2ccc(F)cc2)N(C(=O)CC)n2c(nnc2C2CCCCC2)S1,-17.1%,.,-4.0%,.,?,-18.9%
Cn1c(C(=O)Nc2ccc(OC(F)(F)F)cc2)cc2c(=O)n3ccccc3nc21,-5.7%,.,15.3%,.,-0.1%,-45.0%
COc1ccc(N2CC(C(=O)Nc3nnc(SCC(=O)NCC4CCCO4)s3)CC2=O)cc1 (configuration not stated),.,-127.8*,-0.2%,-197.4*,?,-34.0%
CC1(COc2ccc(C[C@H]3SC(=O)NC3=O)cc2)CCCCC1,35.5µM*,.,.,.,.,i
C=C(C)C(=O)Nc1cccc(C2=NOC3(C2)C[C@H](C(N)=O)N(C(=O)CC)C3)c1 (some centres not stated),1.6%,6.0,5.62µM*,-2.7,-15.3%,?
Cc1cccc(-c2ccc3c(c2)C2CC3CCN2Cc2ccc3c(c2)OCO3)c1 (configuration not stated),.,-12.7,-8.2%,-76.1*,1.5%,2.3%
FC(F)(F)Oc1ccc(Nc2nc(N3CCOCC3)nc(N3CCOCC3)n2)cc1,-6.0%,11.5,9.4%,-77.2*,2.3%,-63.6%[56.9 µM]
O=Cc1cc(Cl)ccc1OCCN1CCC(Cc2ccccc2)CC1,0.9%,?,-5.6%,-104.7*,-1.4%,4.7%
O=C(CSc1ncccn1)NC(=O)Nc1ccc2c(c1)OCCO2,-9.6%,-7.1,-3.3%,1.6,30.6%,-13.2%
OC(CN1C2=NCCCN2c2ccccc21)c1ccc(Cl)cc1 (configuration not stated),-5.1%,-0.3,-0.1%,-74.4*,-1.0%,0.9%
SMILES,KAT2A inh,hERG WT inh,PGK inhibitor,KCNH2 3.1 inh,Pin1 inh,RGS4 inhibitor
Cc1ccc(O)c(/C=N/NC(=O)c2[nH]ncc2Br)c1,-2.0%,8.6,-12.7%,-1.6,-4.6%,2.1%
COc1cc2c(-c3cc(F)cc(F)c3)c(-c3ccsc3)oc(=O)c2cc1OC,-5.3%,-3.4,-8.0%,-106.1*,3.0%,-12.5%
CC(C)c1onc(-c2c(Cl)cccc2Cl)c1COc1ccc(/C=C/c2cccc(C(=O)O)c2)c(Cl)c1,12.6µM*,.,.,.,.,.
CC(=O)Nc1ccc(NS(=O)(=O)c2ccc3[nH]c4c(c3c2)CCCCC4)cc1,9.0%,.,-0.1%,.,-6.1%,-18.8%
C[C@@H]([C@H](O)c1ccc(O)cc1)N1CCC(Cc2ccccc2)CC1,?,.,.,.,.,i
Cc1cc(C)nc(/N=C(\N)Nc2ccc(OCCC(C)C)cc2)n1,-2.9%,42.1,1.2%,-82.2*,7.8%,1.3%
Cc1ccc(C(=O)NCc2ccc3c(c2)OCO3)cc1S(=O)(=O)N1CCOCC1,-8.4%,6.1,i,10.1,-0.2%,1.5%
COc1cc(CN(CCN(C)C)Cc2ccccc2)ccc1OCc1ccccc1,-0.7%,39.9,-1.8%,-0.8,-8.0%,-44.6%
O=C(CSc1nc2cc(Cl)ccc2c(=O)n1Cc1ccco1)Nc1ccc(S(=O)(=O)N2CCOCC2)cc1,-5.0%,-15.4,4.9%,-75.1*,?,-4.6%
CC1OC(OCC2OC(Oc3cc(O)c4c(c3)OC(c3ccc(O)cc3)CC4=O)C(O)C(O)C2O)C(O)C(O)C1O (configuration not stated),-9.7%,.,.,.,.,.
Cc1c(-c2ccccc2)c(=O)oc2c(CN3CCCC3)c(O)ccc12,35.5µM*,.,i,.,4.6%,-16.2%
Cc1nc(N)[nH]c(=O)c1CCCNc1ccc(CCC2(CCl)OCCO2)cc1,.,-4.7,i,4.1,6.6%,?
CCOc1ccc(CN2CCN(C3CCSCC3)CC2CCO)cc1 (configuration not stated),-6.6%,-12.4,-2.4%,-84.1*,-4.7%,-7.2%
O=C(c1cc(COc2c(F)cccc2F)on1)N1CCN(C2CCCCC2)CC1,-5.3%,26.4,5.4%,-81.2*,-13.4%,-11.0%[56.9 µM]
